Bioassay records: PubChem, National Center for Advancing Translational Sciences (NCATS)
PI4K2A block: blocks human PI4K2A kinase activity | Q9BTU6 | purified PI4K2A, ADP-Glo luminescence, 1 h; hits give low values | activity change, negative = inhibition, % at 76.9 µM | 420,000 tested, 0.13% active; in the data active = activity change below about -50%; inconclusive = mostly about -30% to -49%;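 note: -100% = wells without enzyme as full effect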
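PI4K2A activity was measured by ADP-Glo luminescence: enzyme (4 ug/mL stock) and phosphatidylinositol (1.2 mM stock) in Tris pH 7.5/MgCl2/EGTA/Triton X-100 buffer were reacted with ATP (300 microM stock) for one hour at ambient temperature.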
GALK inhibitor: galactokinase (human) inhibition. P51570. Purified GALK, Kinase-Glo residual ATP luminescence. Potency, µM (top dose mostly 57.5 µM), for the others: at the top dose activity change, negative = inhibition, most hits filed as inhibitors. 270,000 tested, 0.007% active. AID 1868; note: potency is the fitted concentration of half-maximal effect
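Compounds were pin-transferred into ATP buffer (35 uM final), then GALK plus galactose (5 nM, 100 uM final) was added. After 1 h at room temperature, Kinase-Glo Plus was added and luminescence read after 10 min.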
TrxR1 substrate: rat thioredoxin reductase 1 substrate activity | 390,000 tested, 0.01% active | Potency, µM (top dose mostly 114 µM), for the others: at the highest dose activity change, negative = substrate turnover | purified TrxR1 substrate turnover, NADPH consumption readout; note: potency is the fitted concentration of half-maximal effect; nearly all actives have a fitted effect of over 50% in size
Target sequence (O89049 whole entry, looked up): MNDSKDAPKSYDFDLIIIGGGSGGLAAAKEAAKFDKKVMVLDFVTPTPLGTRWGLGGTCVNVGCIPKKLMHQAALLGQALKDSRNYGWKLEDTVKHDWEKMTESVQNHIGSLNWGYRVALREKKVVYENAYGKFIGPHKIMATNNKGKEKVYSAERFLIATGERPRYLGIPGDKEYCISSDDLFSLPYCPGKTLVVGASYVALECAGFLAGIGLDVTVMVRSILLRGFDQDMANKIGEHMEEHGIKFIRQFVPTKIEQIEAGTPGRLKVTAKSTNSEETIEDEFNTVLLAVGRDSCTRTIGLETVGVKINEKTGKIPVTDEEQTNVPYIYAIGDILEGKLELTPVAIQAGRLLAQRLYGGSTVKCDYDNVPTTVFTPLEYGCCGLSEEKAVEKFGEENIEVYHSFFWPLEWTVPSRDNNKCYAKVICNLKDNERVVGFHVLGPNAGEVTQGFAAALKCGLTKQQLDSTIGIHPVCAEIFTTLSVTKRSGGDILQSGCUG
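Rat TrxR1, dispensed at 90 nM, was prereduced with 400 uM NADPH (final) for 5 min at ~22 deg C, then incubated with compound 15 min before 400 uM selenite. A first-read NADPH fluorescence drop versus no-compound background flagged substrates.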
TrxR1 inh: inhibitors of rat thioredoxin reductase 1 | O89049 | recombinant rTrxR1, NADPH fluorescence consumption, selenite substrate | Potency, µM (highest dose often 114 µM), without a hit: at the highest dose activity change, negative = inhibition, usual class: inhibitors | 390,000 tested, 1% active | AID 588453; note: potency is the fitted concentration of half-maximal effect; nearly all actives have a fitted effect of over 65% in size
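Rat TrxR1 (90 nM in the dispensed reagent) was pre-reduced with 400 uM NADPH for 5 min at room temperature, then incubated with compound for 15 min. After 400 uM selenite was added, NADPH fluorescence (Ex 340/Em 450 nm) was followed for 8 min.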
An asterisk follows results filed as active; i = inactive; u = inconclusive; x = not tested or not shown; [ ] = dose if it differs, or a comment. Hits are enriched below; roughly 1.1% of the tested compounds scored in any of these assays. Unless noted, calls come from the whole dose curve; as a rule, active = well fitted curve in the direction sought with a large enough effect; inconclusive = small, poorly fitted or top-dose-only effect, or another doubt; inactive = no such curve, though single readings can be large; an effect the other way counts as inactive or inconclusive. Unless noted, % is set by controls: 0 for no effect and ±100 for the full control effect.

SMILES | PI4K2A block | GALK inhibitor | TrxR1 substrate | TrxR1 inh
Cc1ccc(CNS(=O)(=O)c2cc(C(=O)Nc3cccc(C(F)(F)F)c3)ccc2F)cc1 | -1 | x | -4%[57.1 µM] | 5%[57.1 µM]
CCC1CCCCN1C(=O)CSc1nc2ncccc2[nH]1 (stereo not given) | -2 | 8% | -2% | 50µM*
Oc1ccc(Cl)cc1N=Nc1ccccc1 | -1 | 0% | 2% | 10%
COCCn1c(SCC(=O)Nc2ccccc2OC)nc2c(oc3ccccc32)c1=O | 4 | 15% | 0% | 15%
COC(=O)c1ccc(NC(=O)c2cccc(OC)c2)cc1 | -51* | 3% | 1% | 2%
COc1cc(Cl)c(S(=O)(=O)N2CCCC2)cc1Cl | -5 | 8% | 1% | 26%
CC(/C=C/c1ccco1)=N\NC(=O)c1cc(C)[nH]n1 | -14 | 2% | -4% | 16µM*
CCCCCCCCCC[n+]1ccc(/C=C/c2ccc(N(C)C)cc2)c2ccccc21 | x | x | -14% | u
O=[N+]([O-])c1cc(Cl)ccc1N1CCCC1 | 0 | 13% | -1% | 29%
Cc1c(Nc2cc(N3CCOCC3)c3nonc3c2[N+](=O)[O-])c(=O)n(-c2ccccc2)n1C | x | 0% | x | x
CSc1nc(N(CCO)CCO)c2sc3nc(-c4ccco4)c4c(c3c2n1)CCC4 | -56* | -1% | 14% | u
Cc1ccc(-c2nnc(Nc3ccc(O)cc3)c3ccccc23)cc1S(=O)(=O)N1CCCCC1 | 7 | x | -2% | 5%
COc1ccc(C2=CC3=C(Br)C(=O)C(C)(OC(=O)c4ccco4)C(=O)C3=CO2)cc1 (stereo not given) | u | 4% | -2% | 50µM*
O=C(/C=C/c1ccco1)N(Cc1ccccc1)C1CCS(=O)(=O)C1 (stereo not given) | -3 | -1% | 6%[11.4 µM] | -76%
O=c1[nH]c2ccccc2c(=O)n1CCCl | -5 | x | x | x
C[C@H](Cc1ccc(O)c(O)c1)[C@@H](C)Cc1ccc(O)c(O)c1 | -3 | x | 8%[57.1 µM] | 13µM*
CN(C)C(=O)CCc1nc2sc3c(c2c(=O)[nH]1)CCCC3 | -2 | 1% | -1% | -3%
COC(=O)C[C@H]1c2ccccc2S(=O)(=O)N1c1ccc(N(C)C)cc1 | x | x | 0% | -14%
CCN(CC)CCOC(=O)c1ccc(NC(=O)/C=C/c2cccs2)cc1 | 1 | 0% | -11% | u
Cc1ccc2c(Cl)c(Cc3ccccc3)c(=S)[nH]c2n1 | -2 | x | 2% | -12%
CC1CCCCN1CCCOC(=O)c1ccc(OC2CCCCC2)cc1 (stereo not given) | 2 | x | x | x
O=C(O)c1ccc2c3c(ncnc13)-c1ccccc1C2=O | -4 | 3% | -13% | 10µM*
O=C(CCl)N1c2ccccc2OCC1c1ccccc1 (stereo not given) | 5 | -4% | 5% | 2.2µM*
O=C(/C=C/c1ccco1)N(Cc1ccc(F)cc1)C1CCS(=O)(=O)C1 (stereo not given) | 3 | 4% | -6% | 45µM*
O=C(c1ccc(CS(=O)c2ccccc2Cl)o1)N1CCN(c2ccccn2)CC1 (stereo not given) | 0 | -2% | 3% | 21%
SMILES | PI4K2A block | GALK inhibitor | TrxR1 substrate | TrxR1 inh
Cc1ccc(NC(=O)COC(=O)/C=C/c2ccc(Br)o2)cc1S(=O)(=O)N(C)C | -1 | -1% | -2% | 50µM*
C[C@H]1C(=O)N2[C@@H](C[C@]3(c4c[nH]c5ccccc45)c4ccccc4N(S(=O)(=O)c4ccccc4)[C@H]23)C(=O)N1C | 5 | x | x | x
CCOC(=O)C(=O)Nc1nccs1 | -3 | -1% | -1% | 14%
CCN(CC)/[N+]([O-])=N/Oc1cc(O/N=[N+](\[O-])N(C)C)c([N+](=O)[O-])cc1[N+](=O)[O-] | x | x | -10% | 11µM*
COc1cc(C2c3c(n[nH]c3C)C(=O)N2c2ccc(Br)cc2)ccc1O (stereo not given) | -10 | -2% | 4% | 7.9µM*
COc1cc2[nH]c3c(Cl)ncnc3c2cc1OC | -7 | 2% | -5% | -2%
C/C(=C(/OCCOc1ccc(Cl)cc1)c1ccc(Cl)cc1Cl)n1ccnc1 | 3 | x | x | x
Oc1ccc(NCc2ccccc2OCc2ccccc2)cc1 | u | 0% | 0% | u
COc1ccc(N2C(=O)c3ccccc3C2=O)cc1 | 0 | 4% | 2%[57.1 µM] | 28%[57.1 µM]
Cc1ccc2c(c1)c1c3n2CCN(C(=O)CCl)C3CCC1 (stereo not given) | 12 | -6% | 10% | 7.9µM*
COc1cc2c(cc1OC)CN(C(=O)CCNC(=O)c1ccc(Br)cc1)CC2 | -7 | x | -7% | -11%
CCN(CCNCC(O)COCc1ccc(Cl)cc1)c1cccc(C)c1 (stereo not given) | -2 | 1% | 4% | 13%[57.1 µM]
CCCc1cc(=O)oc2c3c(ccc12)OCN(Cc1ccccc1OC)C3 | -2 | x | i | 22µM*
O=C(/C=C/c1ccco1)NC(=S)Nc1cc(-c2nc3ccccc3s2)ccc1Cl | -11 | 1% | -9% | 50µM*
Cn1c(=O)n(C)c2cc(N3CCCCC3)c(NC(=O)c3c(F)cccc3F)cc21 | 1 | x | -4% | 10%
CCc1ccc(C(C)NC(=S)NC2CCCCC2)cc1 (stereo not given) | -2 | 0% | -1% | 15%
CCOC(=O)c1[nH]c(C)c(/C(O)=C2\C(=O)C(=O)N(CCCN3CCOCC3)C2c2cccnc2)c1C (stereo not given) | 5 | 0% | -14% | 45µM*
Cc1ccc(/C=C/C(=O)N2CC(=O)Nc3ccccc32)o1 | 4 | 12% | -10% | 79µM*
CCOc1ccc(OCC(=O)NCCS(=O)(=O)N2CCN(c3ccccc3F)CC2)cc1 | 5 | x | 6%[57.1 µM] | 26%[57.1 µM]
CC(=O)c1ccc(Sc2nnnn2-c2ccccc2)c([N+](=O)[O-])c1 | 23 | -1% | 4% | 7.9µM*
Cc1c(C(=O)OCC2CCCO2)[nH]c2c1C(=O)CC(c1ccco1)C2 (stereo not given) | -54* | -3% | -9% | u
Cc1ccc(CN(C)C(=O)c2ccccc2NC(=O)c2ccccc2)o1 | 2 | x | -2% | 28µM*
Cc1ccc(O)c(N=Nc2ccccc2)n1 | -67* | x | -3%[57.1 µM] | u
CCN(CC)C(=O)c1c(NC(=O)c2ccccc2)sc(C)c1C | 0 | 2% | -6% | -10%
Cc1ccc(S(=O)(=O)NC(=S)NC2CCCCC2)cc1 | -2 | 1% | 8% | 3.5µM*
SMILES | PI4K2A block | GALK inhibitor | TrxR1 substrate | TrxR1 inh
CCOc1ccccc1C(=O)N(Cc1cc(OC)c(OC)c(OC)c1)c1ccccn1 | 2 | x | -5% | 14%
COc1ccc(C)cc1NC(=O)COCc1cc(-c2ccc(F)cc2)on1 | -2 | x | -9% | 9%
COc1cccc(OCC(=O)NCCS(=O)(=O)N2CCN(c3ccccc3F)CC2)c1 | 0 | x | -3%[57.1 µM] | 8%[57.1 µM]
COc1ccc(OCC(=O)Nc2ccccc2C(=O)OCc2cc(=O)n3nc(C)sc3n2)cc1 | -6 | x | 4%[57.1 µM] | 12%[57.1 µM]
COc1ccc(C(C)=O)cc1CN(C)C | -5 | -1% | 3% | 8.9µM*
O=C(O)c1cn(C2CC2)c2cc(Cl)c(F)cc2c1=O | -2 | x | x | x
CCOC(=O)/C(=C\c1ccc(N2CCC(c3ccccc3)=N2)cc1)C(C)=O | -3 | x | -11% | -25%
Cc1ccc(C)c(C(=O)Cn2ncc(Cl)c(Cl)c2=O)c1 | 10 | -2% | 1% | u
CCOc1cc(C=C(C#N)C#N)ccc1Oc1ccc([N+](=O)[O-])cn1 | 36 | -7% | -8% | 10µM*
